Assay [1] addresses Peroxisome proliferator-activated receptor delta (Homo sapiens) (UniProt Q03181). In words: qHTS assay to identify small molecule agonists of the peroxisome proliferator-activated receptor delta (PPARd) signaling pathway (AID 743212; calls by dose curve). The essentials: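 Cells expressing a UAS-driven beta-lactamase reporter (PPARd-bla HEK293H) were given test compounds after a 5 h settle and kept at 37 C. Reporter activity was then measured as FRET fluorescence using LiveBLAzer B/G substrate.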
(In qHTS, concentration-response curves come from the screen itself.)

Assay [2] can be described thus: qHTS assay to identify small molecule antagonists of the peroxisome proliferator-activated receptor delta (PPARd) signaling pathway - cell viability counter screen (AID 743213). Note: nearly all actives have a fitted effect of over 50% in size. Note: potency is the fitted concentration of half-maximal effect. The essentials:
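Luminescence from CellTiter-Glo, added after the bla read and incubated 30 min at room temperature, gives viability of HEK293H PPARd-bla cells exposed to compounds for 17 h at 37 C with 300 nM L165041.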

Assay [3] has as its target Peroxisome proliferator-activated receptor delta (Homo sapiens) (UniProt Q03181). The experiment in a line: qHTS assay to identify small molecule antagonists of the peroxisome proliferator-activated receptor delta (PPARd) signaling pathway (AID 743215; active = well fitted inhibition curve with a large enough effect in the signal ratio in the repeat runs, not every such curve was filed as active; the % refers to the signal ratio;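 note: cells stimulated with agonist L165041 at 300 nM final during compound exposure; series mostly up to about 62 µM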). The essentials: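 Screen format: qHTS, antagonist mode. HEK293H PPARd-bla cells received compound and 300 nM L165041 (final), 17 h, 37 C. Beta-lactamase detected via FRET substrate fluorescence, 2 h, room temperature.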

Assay [4] in a line: qHTS assay to identify small molecule agonists of the farnesoid-X-receptor (FXR) signaling pathway - cell viability counter screen (AID 743218). Note: nearly all actives have a fitted effect of over 45% in size. The method in brief:
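Same-well cytotoxicity check on FXR-UAS-bla HEK 293T cells: 5 h attachment, 16 h compound at 37 C, CellTiter-Glo luminescence read at room temperature after 30 min.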

The nature of assay [5]: qHTS assay to identify small molecule antagonists of the farnesoid-X-receptor (FXR) signaling pathway - cell viability counter screen (AID 743221; active = well fitted cell-killing curve with a large enough effect in the repeat runs, not every such curve was filed as active; note: nearly all actives have a fitted effect of over 50% in size). The essentials:
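Here viability was scored by luminescence after CellTiter-Glo addition to wells already read for beta-lactamase. Prior treatment: compound plus CDCA (50 uM final), 16 h, 37 C, HEK 293T FXR-bla cells.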

Assay [6] has as its target Vitamin D3 receptor (Homo sapiens) (UniProt P11473). In words: qHTS assay to identify small molecule agonists of the vitamin D receptor (VDR) signaling pathway (AID 743222; calls by dose curve). The essentials:
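Using LiveBLAzer B/G FRET detection, agonism was scored in VDR-bla cells exposed overnight (16 h, 37C) to DMSO-dissolved compounds; substrate incubation was 2 h at room temperature.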

Assay [7] deals with Bile acid receptor (Homo sapiens) (UniProt Q96RI1). In words: qHTS assay to identify small molecule antagonists of the farnesoid-X-receptor (FXR) signaling pathway (AID 743217; active = well fitted inhibition curve with a large enough effect in the signal ratio in the repeat runs, not every such curve was filed as active; the % refers to the signal ratio). The method in brief: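 Quantitative HTS, beta-lactamase reporter format: FXR-UAS-bla HEK 293T cells co-treated 16 h at 37 °C with compounds and 50 uM final chenodeoxycholic acid, then read by B/G FRET fluorescence.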

Assay [8] has the same target. In words: qHTS assay to identify small molecule agonists of the farnesoid-X-receptor (FXR) signaling pathway (AID 743220; active = well fitted activation curve with a large enough effect in the signal ratio in the repeat runs, not every such curve was filed as active; the % refers to the signal ratio). The method in brief:
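FXR-UAS-bla HEK 293T cells carrying a UAS-driven beta-lactamase reporter were plated for 5 h at 37C/5% CO2, then exposed to DMSO-dissolved Tox21 10K compounds for 16 h at 37C. A LiveBLAzer B/G FRET substrate was loaded for 2 h at room temperature before fluorescence reading.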

In assay [9] the target is Vitamin D3 receptor (Homo sapiens) (UniProt P11473). In words: qHTS assay to identify small molecule antagonists of the vitamin D receptor (VDR) signaling pathway (AID 743223; active = well fitted inhibition curve with a large enough effect in the signal ratio in the repeat runs, not every such curve was filed as active; the % refers to the signal ratio). The essentials: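 Inhibition of agonist-driven VDR signalling is scored in VDR-bla cells: 3 nM final 1alpha,25-dihydroxyvitamin D3 plus compound, 16 h at 37C, then beta-lactamase detection by FRET substrate fluorescence after 2 h.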

The nature of assay [10]: qHTS assay to identify small molecule agonists of the peroxisome proliferator-activated receptor delta (PPARd) signaling pathway - cell viability counter screen (AID 743211). Note: nearly all actives have a fitted effect of over 55% in size. Note: potency is the fitted concentration of half-maximal effect. The essentials:
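In the same wells used for beta-lactamase reporter measurement, cytotoxicity is scored by CellTiter-Glo. HEK293H PPARd-bla cells receive compound for 17 h at 37C following a 5 h settling period.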

The structures appear in SMILES notation. Inconclusive results are not listed. Values without a mark were called inactive. Calls of active or inactive are those of the source. Unless noted, calls come from the whole dose curve; as a rule, active = well fitted curve in the direction sought with a large enough effect in the repeat runs; inconclusive = weak or mixed curves; inactive = no such curve, though single readings can be large; an effect the other way counts as inactive or inconclusive.

Vitamin D3 receptor (Homo sapiens), sequence (P11473 whole entry, looked up): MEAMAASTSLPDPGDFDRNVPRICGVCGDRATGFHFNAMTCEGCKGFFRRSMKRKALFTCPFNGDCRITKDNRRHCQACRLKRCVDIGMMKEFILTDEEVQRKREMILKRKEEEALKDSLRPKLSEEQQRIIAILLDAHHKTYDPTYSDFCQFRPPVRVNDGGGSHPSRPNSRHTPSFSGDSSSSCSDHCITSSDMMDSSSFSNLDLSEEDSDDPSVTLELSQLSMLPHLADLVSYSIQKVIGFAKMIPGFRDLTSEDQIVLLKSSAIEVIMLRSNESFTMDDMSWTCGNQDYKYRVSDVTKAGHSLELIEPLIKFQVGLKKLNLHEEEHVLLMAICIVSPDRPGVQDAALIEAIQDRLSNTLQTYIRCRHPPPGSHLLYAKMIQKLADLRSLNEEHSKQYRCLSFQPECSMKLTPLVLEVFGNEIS
Bile acid receptor (Homo sapiens), sequence (Q96RI1 whole entry, looked up): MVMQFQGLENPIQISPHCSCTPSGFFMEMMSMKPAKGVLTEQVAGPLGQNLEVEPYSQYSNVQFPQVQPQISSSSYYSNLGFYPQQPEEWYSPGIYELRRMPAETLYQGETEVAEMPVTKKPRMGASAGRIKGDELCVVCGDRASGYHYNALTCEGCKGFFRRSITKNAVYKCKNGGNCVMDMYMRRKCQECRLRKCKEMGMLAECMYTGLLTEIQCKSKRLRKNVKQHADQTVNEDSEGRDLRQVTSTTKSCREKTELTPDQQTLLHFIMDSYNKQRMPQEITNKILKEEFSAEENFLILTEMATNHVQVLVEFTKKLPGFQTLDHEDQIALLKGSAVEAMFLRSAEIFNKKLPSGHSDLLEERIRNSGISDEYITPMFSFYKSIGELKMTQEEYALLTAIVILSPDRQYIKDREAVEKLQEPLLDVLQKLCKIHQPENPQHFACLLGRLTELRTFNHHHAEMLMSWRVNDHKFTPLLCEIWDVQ
Peroxisome proliferator-activated receptor delta (Homo sapiens), sequence (Q03181 whole entry, looked up): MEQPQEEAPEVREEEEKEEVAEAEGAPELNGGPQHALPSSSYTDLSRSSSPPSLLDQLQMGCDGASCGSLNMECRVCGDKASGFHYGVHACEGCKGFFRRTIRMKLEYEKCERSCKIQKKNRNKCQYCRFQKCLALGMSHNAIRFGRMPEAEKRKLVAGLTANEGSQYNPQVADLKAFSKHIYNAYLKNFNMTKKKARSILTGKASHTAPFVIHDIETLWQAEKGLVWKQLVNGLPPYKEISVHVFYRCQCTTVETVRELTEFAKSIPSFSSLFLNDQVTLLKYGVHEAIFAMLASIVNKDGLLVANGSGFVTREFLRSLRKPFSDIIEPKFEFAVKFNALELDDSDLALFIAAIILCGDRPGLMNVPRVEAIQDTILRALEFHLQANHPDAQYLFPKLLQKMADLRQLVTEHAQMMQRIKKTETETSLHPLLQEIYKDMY

In the case of `C=Cc1ccccc1`, the result in [1], in [3], in assay [5] and in assay [6] was inactive. The Potency entry in [2] and in assay [4] was “inactive” throughout.

Take `CN1CCN(C2=Nc3cc(F)ccc3Cc3ccccc32)CC1`: the outcome in assay [1], in [3], in [7], in assay [8] and in assay [6] was inactive. Besides, the Potency entry in assay [2] and in assay [4] was “inactive” in each case.

As for `CC(C)(CO)[C@@H](O)C(=O)NCCC(=O)O`, the outcome in [1], in [3], in assay [5], in [6] and in [9] was inactive. The Potency result in assay [2] and in [4] was “inactive” each time.

On to `CC1=CC(=O)CC(C)(C)C1=O`, for which the result in assay [1], in assay [3], in assay [5], in assay [6] and in assay [9] was inactive. In addition, the Potency entry in assay [2] and in [4] was “inactive” throughout.

As for `CN1CCN(c2c(F)cc3c(=O)c(C(=O)O)cn(CCF)c3c2F)CC1`, the outcome in assay [1], in assay [3], in [5] and in assay [6] was inactive. In addition, the Potency result in [2] and in [4] was “inactive” each time.

In the case of `Cc1c[nH]c(=S)[nH]c1=O`, the result in assay [1], in assay [5] and in assay [9] was inactive. In [2], the Potency was 55.1 µM (active). Besides, the Potency entry in assay [4] is “inactive”.

Regarding `CCCC(CCC)(C(=O)OCC)C(=O)OCC`, the call in assay [1], in [7], in assay [8] and in assay [5] was inactive. The Potency result in assay [2] and in assay [4] was “inactive” throughout.

As for `COc1ccc(S(=O)(=O)Nc2nnc(CC(C)C)s2)cc1`, the compound was classed as inactive in assay [1] and in assay [5]. In addition, the Potency entry in assay [2] is “inactive”.

With `CC(=O)Nc1ccc(C)c(Cl)c1`, the Potency result in assay [10] is “inactive”. In addition, the call in [3], in assay [7], in assay [8], in assay [5] and in assay [6] was inactive.

With `COc1ccccc1OCC(O)COC(N)=O` (stereo not drawn), the outcome in assay [1], in assay [3] and in assay [5] was inactive. Also, the Potency entry in assay [2] and in assay [4] was “inactive” in each case.

Regarding `N#CSCC(=O)O`, the call in assay [1], in [3], in assay [8] and in [5] was inactive. In addition, the Potency entry in assay [2] and in assay [4] was “inactive” throughout.

Take `O=C1CCCCC1C1CCCCC1` (stereo not drawn): the call in [1], in [3], in assay [5], in assay [6] and in [9] was inactive. Also, the Potency entry in assay [2] and in [4] was “inactive” throughout.

Regarding `Cc1cc(S(=O)(=O)O)c(N)cc1Cl`, the result in assay [1], in [3], in [5] and in [6] was inactive. Moreover, the Potency entry in [2] and in assay [4] was “inactive” throughout.

For the compound `COc1ccc(Nc2ccc(OC)cc2)cc1`, the Potency result in [10] and in [4] was “inactive” each time. Further, the compound was called inactive in [8], in assay [5] and in assay [6].

Consider `CCOC(=O)CS`, for which the compound was classed as inactive in assay [1], in [3], in [7], in assay [8], in assay [5] and in assay [6]. The Potency entry in assay [2] and in assay [4] was “inactive” throughout.

`CCC(=O)c1ccc2c(c1)N(CCCN(C)C)c1ccccc1S2`: in assay [10], the Potency is 29.8 µM (active). In assay [8], the compound was classed as inactive.

As to `CC(C)=CCCC(C)CCOC=O` (stereo not drawn), the Potency result in [10] and in assay [4] was “inactive” in each case. Further, the compound was called inactive in [3], in [7], in assay [8] and in assay [5].

Take `Clc1cccc(-c2cc(Cl)cc(Cl)c2)c1`: the Potency result in assay [10] and in assay [2] was “inactive” each time. The result in assay [5], in [6] and in [9] was inactive.

As to `CCOC(=O)COc1ccc2c(c1)CC(NCC(O)c1cccc(Cl)c1)CC2` (stereo not drawn), the outcome in [1], in assay [3], in assay [5] and in assay [9] was inactive. Moreover, the Potency result in assay [2] and in assay [4] was “inactive” each time.

In the case of `CCCN(CCC)C(=O)C(CCC(=O)O)NC(=O)c1ccccc1` (stereo not drawn), the compound was called inactive in assay [1], in assay [3], in [5] and in assay [6]. In addition, the Potency entry in [2] and in [4] was “inactive” throughout.

Consider `CC(=O)N[C@@H](CC(C)C)C(=O)O`, for which the Potency result in assay [10] and in assay [4] was “inactive” in each case. Besides, the compound was called inactive in assay [8], in [5] and in assay [9].

For the compound `NS(=O)(=O)c1cc(-c2nn[nH]n2)c(NCc2cccs2)cc1Cl`, the result in [1], in assay [3], in assay [5] and in [6] was inactive. Besides, the Potency result in assay [2] and in assay [4] was “inactive” throughout.

Regarding `CC1CN(c2ccccc2)NC1=O` (stereo not drawn), the outcome in [1], in assay [3], in assay [8], in assay [5] and in assay [6] was inactive. The Potency result in [2] and in assay [4] was “inactive” throughout.

With `CCOc1ccc(NC(N)=O)cc1`, the Potency entry in [10] and in [4] was “inactive” each time. For the same compound, the outcome in [8] and in assay [5] was inactive.

With `Cc1nc(-c2ccccn2)ncc1C(=O)Nn1cc(C)c2cc(F)ccc21`, the call in [1], in assay [7], in assay [5], in [6] and in assay [9] was inactive. For the same compound, the Potency result in assay [2] and in assay [4] was “inactive” each time.

Turning to `CC1(C)O[C@@H]2C[C@H]3[C@@H]4CCC5=CC(=O)CC[C@]5(C)[C@@]4(F)[C@@H](O)C[C@]3(C)[C@]2(C(=O)CCl)O1`, the Potency result in [10] and in assay [2] was “inactive” each time. For the same compound, the compound was called inactive in [5] and in [6].

Take `CCNCCO`: the compound was classed as inactive in [1], in assay [7], in assay [8], in [5] and in assay [6]. Further, the Potency entry in assay [2] and in [4] was “inactive” in each case.

As for `CCC(=O)Nc1ccc(O)cc1`, the call in assay [1], in [3], in assay [7], in assay [8], in assay [5] and in assay [6] was inactive. The outcome in [9] was inactive. Besides, the Potency entry in [2] and in assay [4] was “inactive” each time.

As for `C/C(=N\O)[C@@H](C)NCC(C)(C)CN[C@H](C)/C(C)=N/O`, the compound was classed as inactive in [1], in assay [5] and in [9]. Also, the Potency entry in [2] and in [4] was “inactive” in each case.

`CNCCC(Oc1ccccc1OC)c1ccccc1` (stereo not drawn): the outcome in assay [1], in assay [3], in [8], in [5], in assay [6] and in assay [9] was inactive. Also, the Potency entry in [2] and in assay [4] was “inactive” each time.

Take `CN(CCCN1c2ccccc2CCc2ccccc21)CC(=O)c1ccc(Cl)cc1`: the result in assay [1], in assay [3], in assay [7], in [8], in [5] and in assay [6] was inactive. Moreover, in assay [9], the result was inactive. Moreover, the Potency entry in assay [2] and in assay [4] was “inactive” throughout.

In the case of `CCOC(=O)[C@H](CCc1ccccc1)N[C@@H](C)C(=O)N1Cc2cc(OC)c(OC)cc2C[C@H]1C(=O)O`, the call in assay [1], in assay [3], in assay [5], in assay [6] and in assay [9] was inactive. Besides, the Potency entry in assay [2] and in [4] was “inactive” each time.

Values taken from PubChem BioAssay (Tox21).
